Pf Dd2 inh = qHTS Primary assay for Inhibitors of Plasmodium falciparum Dd2 growth in vitro; P. falciparum Dd2 growth, SYBR Green, 72 h; Potency, µM (highest dose often 28.9 µM), most hits filed as inhibitors; 120,000 tested, 4.3% active; AID 1347417, 2020; active = well fitted inhibition curve with a large enough effect; note: nearly all actives have a fitted effect of over 65% in size
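Readout: SYBR Green fluorescence, 485 nm excitation, 535 nm emission, after ~16 h lysis at 37C. Before that, Dd2-infected red cells (2.5% hematocrit) grew 72 h with compound, 29 uM top final concentration.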
Numbers stand for hits; – = inactive; [ ] = another dose, or the depositor's remark. This is one part of a sample in which hits are shown more often than they occur.

SMILES | Pf Dd2 inh
CCOc1ccccc1C(=O)N1CCC[C@H]1c1nc(-c2ccc(OC)cc2)no1 | –
Cc1cccc(NC(=O)c2cnc(-c3ccccc3)nc2-c2ccncc2)c1C | –
COCCNC(=O)C1(C)CN(Cc2ccccc2)Cc2ccc(Nc3ccccc3)nc21 (configuration not stated) | –
COc1cc(F)ccc1-c1cc(C(=O)NCc2c(C)cc(C)[nH]c2=O)c2c(c1)N(C(C)C)CCO2 | –
COCCN1CC(CO)C2(CCN(Cc3ccc(C#N)cc3)CC2)C1 (configuration not stated) | –
O=C(Cn1nc2n(c1=O)CCCC2)NCCCc1ccccc1 | –
CN(C)c1ccc(-c2nnc([C@H]3CCN(Cc4ccco4)C3)o2)cc1 | 7.9µM
COc1cccc(CN2CCc3nc(N4CCN(c5ncccn5)CC4)ncc3C2)c1 | 11.2µM
Cc1cc(NC(=O)c2ccc3c(c2)N(Cc2cccc(Cl)c2)C(=O)c2ccccc2S3(=O)=O)ccc1Br | 8.9µM
Cc1cc(C(=O)N2CCc3c(nc[nH]c3=O)C2)c2cc(Cl)ccc2n1 | –
COCCOC1CCN(C(=O)Cc2cccc(C)c2)CC1 | –
CC(=O)N1CCC(NC[C@H]2O[C@H](Cc3cc(COc4ccccc4)on3)CC[C@@H]2O)CC1 | –
COCCn1cc(CN2CCN(c3ccccn3)CC2)ccc1=O | –
CC(=O)c1cccc(-n2c(=O)c3c4c(sc3n(Cc3ccccc3Cl)c2=O)CN(C(C)=O)CC4)c1 | –
Cc1noc(C)c1-c1cc2c(cc(C)n2CCN(C)C)c(-c2cccnc2)n1 | –
Cc1cc(=O)[nH]c(NCCNc2nccc(-c3cccnc3)n2)n1 | –
Cn1ccc2ccc(C(=O)N3CCC(C#N)(c4ccccc4)CC3)cc21 | –
O=C1CC(c2ccccc2)N(C(=O)CNS(=O)(=O)c2cccnc2)CCCCCCN1 (configuration not stated) | –
O=C(NC[C@H]1O[C@H](Cc2cc(-c3ccc(F)cc3)on2)CC[C@@H]1O)c1ccc(F)cc1 | –
CCOC(=O)CCNC(=O)N1CCCCCCn2c(nnc2-c2ccc(F)cc2)CC1 | –
O=C(CCC[C@@H]1[C@H]2CCCN3CCC[C@@H](CN1C(=O)c1cccnc1)[C@@H]23)N1CCCC1 | –
Cn1nc(C(=O)NCC(=O)N2CCCCCCNC(=O)CC2c2ccccc2)c2ccccc21 (configuration not stated) | 0.63µM
Cc1ccc(OC2CN(C(=O)c3ccc(F)cc3)C2)cc1C | –
CCn1ccnc1C1CCN(C(=O)CC2NC(=O)NC2=O)CC1 (configuration not stated) | –
COc1ccc(CNC(=O)c2c(OCC3CC3)cc(=O)n3c2CCOCC3)cc1 | –
SMILES | Pf Dd2 inh
O=C(CN1C(=O)NC2(CCCCC2)C1=O)Nc1ccc2c(c1)OCO2 | –
CN(Cc1cccnc1)c1nc2c(c(=O)[nH]1)CCN(Cc1ccc(Cl)cc1)CC2 | –[5.79 µM]
O=C(c1cccc(Cl)c1)N1CCC2(CC1)CCN(Cc1cccs1)c1ccccc1O2 | 7.9µM
COC(=O)c1ccc2c(c1)sc(=NC(=O)c1ccc(S(=O)(=O)N3CCCCC3)cc1)n2C | –
CCOC(=O)C1CCN(c2nc3c(S(=O)(=O)c4ccccc4)nnn3c3ccc(Cl)cc23)CC1 | 8.9µM
Cc1ccc(C(=O)N2CC(Oc3ccc(F)cc3C)C2)cc1 | 11µM
O=C(Cc1ccccc1Cl)Nc1cccc(-c2nnc3n2CCCC3)c1 | 7.08µM
O=C(c1ccccc1)N1Cc2[nH]cnc2C[C@H]1c1nc(-c2ccc(Cl)cc2)no1 | –
O=c1[nH]c(C2CCCN(Cc3ccc(Cl)cc3)C2)nc2ccc(F)cc12 (configuration not stated) | 8.9µM
Cc1ccc(NC(=O)N2CCC(Cc3nncn3Cc3ccccc3)C2)cc1C (configuration not stated) | –
CCN1C(=O)c2ccccc2Sc2ccc(NC(=O)c3ccc(C#N)cc3)cc21 | –
COc1ccc(C(=O)N2CCOCC3(CN(Cc4ccccc4)C3)C2)cc1 | –
c1ccc(-c2nc(C3CC3)no2)c(OC2CNC2)c1 | –
O=C1NCCCCCN(CC2CCCCC2)[C@H]2CCC[C@@H]12 | –
Cc1cccc(C(=O)N2CCCC(c3noc(COc4ccccc4)n3)C2)c1 (configuration not stated) | –
COc1ccccc1C(=O)N1CCC(C(=O)O)(c2ccccc2)CC1 | –
Cc1oc2c(c1C(=O)N(C)C)CN(C(=O)CCc1ccccc1)CC2 | 6.3µM
Cc1ccc(-n2c(C3CCN(C(=O)c4ccccc4Cl)CC3)n[nH]c2=O)cc1 | –
Cc1ccccc1C(=O)N1CCC2(CC1)OCC(C(=O)N1CCCC1)N2C(=O)c1cccc(F)c1 (configuration not stated) | –
CCCCNC(=O)CC1N=C2c3ccccc3N=C(SCC(=O)NCc3ccccc3Cl)N2C1=O (configuration not stated) | 10µM
O=C(NCc1ccccc1)C1CCC(=O)N1C1CCN(C(=O)c2ccccc2F)CC1 (configuration not stated) | –
CCC(=O)N1CCCC(n2c(C)cnc2-c2ccccc2)C1 (configuration not stated) | –
COc1cccc(-c2ccnc3nc(CCc4ccccc4)nn23)c1 | –
Cc1cc(C)n(Cc2cccc(C(=O)N3CCC4(CC3)[C@H](O)C[C@@H]4O)c2)n1 | –
COc1ccc(NC(=O)Cn2cc(S(=O)(=O)N3CCC(C)CC3)c3ccccc3c2=O)cc1Cl | –
SMILES | Pf Dd2 inh
COCCCNC(=O)NC1CCN(C(=O)N2CC3CC(C2)[C@H]2CCCC(=O)N2C3)CC1 (some centres not stated) | –
O=C(COc1ccc(Cl)cc1)Nc1ccc(-c2nnc3n2CCCC3)cc1 | –
CS(=O)(=O)N1CCCN(Cc2cn[nH]c2-c2ccc(F)cc2)CCNC(=O)CC1c1ccccc1 (configuration not stated) | –
COCCOCc1nc(C2CCN(C(=O)c3n[nH]c4c3CCCCCC4)CC2)no1 | –
Cc1ccccc1-c1nccc2c(=O)cc(N(C)C3CCOCC3)oc12 | –
N#Cc1ccc(S(=O)(=O)N[C@H]2[C@H](O)[C@H](O)C[C@@H]2c2ccc(C(F)(F)F)cc2)cc1 | 11.2µM
FC(F)(F)c1ccc(CN2CC[C@H](c3nc4ccccc4[nH]3)C2)cc1 | –
CNC(=O)[C@@H](C1CC1)N1CCC[C@H]1C(=O)N1CCCCCC1 | –
Cc1ccccc1NC(=O)C1CC(=O)N(c2n[nH]c3cccc(F)c23)C1 (configuration not stated) | –
O=c1[nH]nc2n1CCN(Cc1ccc3c(c1)CCO3)CC2 | –
CS(=O)(=O)c1ccc(CN2CCOC[C@H]2c2ncc(-c3ccc(Cl)cc3)[nH]2)cc1 | 11.2µM
COCCn1c(=O)c2c(n1Cc1ccccc1)CN(C(=O)c1scnc1C)CC2 | –
Cc1ccc(C)c(C(=O)N2CCCC(n3cc(-c4nc(C(C)C)no4)nn3)C2)c1 (configuration not stated) | –
CCC(=O)N1Cc2ccccc2CC2(CCCN2Cc2ccccn2)C1 (configuration not stated) | –
CC(=O)NC1(C)CCN(Cc2ccc(-c3ccc(N4CCOCC4)cc3)cc2)C1 (configuration not stated) | –
